Measured values published in PubChem BioAssay AID1851 (National Center for Advancing Translational Sciences (NCATS), 2009).
“And” between values parts separate entries of the source, which are not always exact repeats. Equal values may be shown once. About 5,800 (36%) of roughly 16,000 compounds were called active. Not shown: some 23% with an inconclusive outcome. Calls come from the whole dose curve; as a rule, active = well fitted curve in the direction sought with a large enough effect; inconclusive = small, poorly fitted or top-dose-only effect, or effect the other way; inactive = no such curve, though single readings can be large or run the other way. The list shows a part of the results. Some structures have more than one record in an assay (separate samples or runs), and their calls can disagree.

Target: Cytochrome P450 2C19 (Homo sapiens) (UniProt P33261)
Assay: Cytochrome panel assay with activity outcomes
Conditions: recombinant CYP, pro-luciferin dealkylation, luminescence, p450-cyp2c19; series mostly up to 57.1 µM
% is set by controls: 0 for no effect and ±100 for the full control effect.

Chain of Cytochrome P450 2C19 (Homo sapiens) (P33261 whole entry, looked up): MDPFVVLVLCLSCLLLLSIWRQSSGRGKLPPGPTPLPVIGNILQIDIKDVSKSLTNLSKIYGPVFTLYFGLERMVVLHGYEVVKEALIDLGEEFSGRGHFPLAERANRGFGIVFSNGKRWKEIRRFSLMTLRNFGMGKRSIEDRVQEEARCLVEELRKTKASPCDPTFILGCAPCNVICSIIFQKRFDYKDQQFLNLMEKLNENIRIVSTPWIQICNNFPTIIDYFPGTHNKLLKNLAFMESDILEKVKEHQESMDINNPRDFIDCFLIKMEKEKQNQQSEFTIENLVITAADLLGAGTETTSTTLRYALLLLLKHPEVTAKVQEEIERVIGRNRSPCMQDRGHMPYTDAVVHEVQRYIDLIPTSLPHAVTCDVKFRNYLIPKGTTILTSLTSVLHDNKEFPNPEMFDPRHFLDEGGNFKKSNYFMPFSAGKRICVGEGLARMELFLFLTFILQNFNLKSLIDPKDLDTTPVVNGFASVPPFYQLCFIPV

Compound | AC50 | activity, negative = inhibition
CC(=O)O[C@H]1CC[C@@]2(C)[C@@H](CC[C@H]3[C@H]2CC(=O)[C@@]2(C)[C@@H]3C[C@H]3CC(C)=CC(=O)[C@H]32)C1 |  | -7.79% [at 11.4 µM] (inactive)
C(#CCN1CCCC1)CN1CCCC1 | inactive | 
CC(=O)Nc1ccccc1C(=O)OCc1ccc(C(=O)c2ccccc2)cc1 | 3550 nM (active) | 
C[C@@H](N)Cn1ccc2cc(F)c(Cl)cc21 | inactive | 
CCC(=O)O[C@@](Cc1ccccc1)(c1ccccc1)[C@@H](C)CN(C)C | inactive | 
O=C1NC(=S)NC(=O)C1=Cc1cccc2cc3ccccc3cc12 |  | -39.2% [at 11.4 µM] (inactive)
O=C(O)CC[N+](=O)[O-] | inactive | 
C[C@H](CN(C)C)C(C#N)(c1ccccc1)c1ccccc1 |  | 31.1% [at 11.4 µM] (inactive)
C[C@@]12CC[C@H]3[C@@H](CCC4=CC(=O)CC[C@]43C)[C@H]1CC[C@H]2C(=O)CO | inactive | 
CO[C@H]1C=C2CCN(C)[C@@H]2[C@@H]2c3cc4c(cc3C(=O)O[C@H]21)OCO4 |  | -44.6% [at 25.6 µM] (inactive)
CNCCCc1ccccc1 | inactive | 
O=C(Nc1ccccc1)N1CC2(CCN(C(=O)Oc3ccccc3)CC2)C1 | inactive | 
CNCCc1cnc[nH]1 | inactive | 
COc1cc2c(cc1O)C[C@@H]1c3c(cc(O)c(OC)c3-2)CCN1C |  | 12.7% [at 11.4 µM] (inactive)
COc1ccc2c(c1)[C@]13CCCC[C@@H]1[C@H](C2)N(C)CC3 | inactive | 
CCCN(CCC)[C@@H]1CCc2ccc(O)cc2C1 | inactive | 
CN1C(=O)c2ccccc2Sc2ccc(C(=O)N3CCC4(CC3)OCCO4)cc21 | inactive | 
CCOP(=O)(OCC)c1nc(/C=C/c2ccccc2)oc1NCc1ccccc1 | 2240 nM (active) | 
COC1=C[C@H]2C3=C([C@H]2C1=O)[C@H](NC(C)=O)CCc1cc(OC)c(OC)c(OC)c13 | inactive | 
C=C(C)[C@H]1Cc2c(ccc3c2O[C@H]2COc4cc(OC)c(OC)cc4[C@@H]2C3=O)O1 | 2510 nM (active) | 
O=P(O)(O)CCP(=O)(O)O |  | 13.6% [at 11.4 µM] (inactive)
c1ccc2nc(N3CCNCC3)ccc2c1 | inactive | 
c1ccc(CN2CCN(Cc3ccc4c(c3)OCCO4)CC2)cc1 | inactive | 
O=NN(Cc1ccc(Cl)cc1)[C@@H](C(=O)O)c1ccccc1 | 398 nM (active) | 

Compound | AC50 | activity, negative = inhibition
Clc1cc(I)cc(Cl)c1NC1=NCCN1 | inactive | 
CC(O)(CS(=O)(=O)c1cccc(C(F)(F)F)c1)C(=O)Nc1ccc(C(F)(F)F)cc1 (stereo not given) | 794 nM (active) | 
CC(C)NC(=O)N1CCCC2(CCN(C(=O)Oc3ccccc3)CC2)C1 | inactive | 
CN1CC[C@@]2(CCCN(C(=O)c3ccco3)C2)C1 | inactive | 
CC(NCc1ccc(Cl)cc1)C(O)c1ccccc1 (stereo not given) | 355 nM (active) | 
CP(=O)(O)CCCN | inactive | 
C=CCN1CC[C@]23c4c5ccc(O)c4O[C@@H]2/C(=N/NC(=O)c2ccccc2)CC[C@@]3(O)[C@H]1C5 | inactive | 
COc1cc(CCN)c(OC)c(OC)c1 |  | 70.8% [at 11.4 µM] (inactive)
O=C(Nc1ccc(C(F)(F)F)cc1)c1cccn(Cc2ccc3c(c2)OC(F)(F)O3)c1=O | 3160 nM (active) | 
O=C1CCCN1CC#CCN1CCCC1 | inactive and 158 nM (active) | 
COCCCn1c(N)c(C(=O)Nc2sc3c(c2C(=O)OC)CCCC3)c2nc3ccccc3nc21 | 3550 nM (active) | 
Nc1nc(N)c2nc(CNc3ccc(C(=O)N[C@H](CCC(=O)O)C(=O)O)cc3)cnc2n1 | inactive | 
O=C(Oc1ccc([N+](=O)[O-])cc1)N1CCC(N2CCCCC2)CC1 | inactive | 
C=CCN1C[C@@H](C)N([C@H](c2ccc(C(=O)N(CC)CC)cc2)c2cccc(OC)c2)C[C@H]1C | inactive | 
C[N+]1(C)CCO[C@@](O)(c2ccc(-c3ccc([C@]4(O)C[N+](C)(C)CCO4)cc3)cc2)C1 | inactive | 
c1ccc2sc(C3(N4CCCCC4)CCCCC3)cc2c1 | inactive | 
O=c1[nH]oc2c1CCNC2 | inactive | 
NC(N)=NN=Cc1c(Cl)cccc1Cl | inactive | 
CC(C)NP(=O)(NC(C)C)OP(=O)(NC(C)C)NC(C)C | inactive | 
COCC(=O)N1CCC2(CCCN(Cc3ccncc3)C2)CC1 | inactive | 
COc1ccc2cc1Oc1ccc(cc1)C[C@H]1c3cc(c(OC)cc3CCN1C)Oc1c(OC)c(OC)cc3c1[C@@H](C2)N(C)CC3 |  | -36.6% [at 11.4 µM] (inactive)
C[C@@H]1[C@@H]2Cc3ccc(O)cc3[C@@]1(C)CCN2CC1CC1 | inactive | 
C=CCO[C@@H](Cn1ccnc1)c1ccc(Cl)cc1Cl | 10 nM (active) | 
O=C(Oc1ccccc1)N1CCC2(CCN(Cc3ccccc3)CC2)CC1 | inactive | 

Compound | AC50 | activity, negative = inhibition
CCOP(=O)(OCC)C(NC(C)=O)C(Cl)(Cl)Cl (stereo not given) | inactive | 
COc1ccc(CNC(=O)/C=C\c2ccc3[nH]cc(CCN(C)C)c3c2)cc1 | inactive | 
Cc1ccccc1OCCN=Cc1c(O)n(C)c(=O)n(C)c1=O | 10000 nM (active) | 
NCCc1c[nH]c2ccccc12 | inactive | 
CN1C[C@H](C(=O)N[C@@]2(C)O[C@@]3(O)[C@H]4CCCN4C(=O)[C@@H](Cc4ccccc4)N3C2=O)C=C2c3cccc4[nH]cc(c34)C[C@@H]21 |  | 13.1% [at 11.4 µM] (inactive)
Cn1c(=O)c2[nH]cnc2n(C)c1=O | inactive | 
C[C@H](Br)CN(C[C@H](C)Br)c1ccc2c(c1)Cc1ccccc1-2 | 2510 nM (active) | 
O=C(O)CN1C(=O)CN=C(c2ccccn2)c2cc(Cl)ccc21 |  | 33.4% [at 11.4 µM] (inactive)
NC(N)=Nc1ccc2[nH]c3c(c2c1)C[C@]1(O)[C@@H]2Cc4ccc(O)c5c4[C@]1(CCN2CC1CC1)[C@@H]3O5 | inactive | 
O=C(CN1CCCCC1)Nc1ccc(Br)cc1C(=O)c1ccccc1Cl | 7940 nM (active) | 
CNC[C@H](O)c1ccc(OC(=O)C(C)(C)C)c(OC(=O)C(C)(C)C)c1 |  | 40.4% [at 25.6 µM] (inactive)
NC(=O)COc1c(F)cc(SCCNS(=O)(=O)c2ccccc2)cc1F | inactive | 
CN(C)CCCc1c[nH]c2ccccc12 |  | -13.7% [at 11.4 µM] (inactive)
NC(=O)c1ccc(C(=O)Nc2ccc([As](=O)(O)O)cc2)cc1 |  | 10.2% [at 11.4 µM] (inactive)
COc1cc2c(cc1OC)[C@@H]1C(=O)c3ccc4c(c3O[C@@H]1CO2)C=CC(C)(C)O4 | 5010 nM (active) | 
CC(C)C(=O)CP(=O)(O)O |  | 8.85% [at 11.4 µM] (inactive)
COC(=O)c1[nH]c2ccc(Br)cc2c1NC(=O)Oc1ccccc1 | 11200 nM (active) | 
CCCN1CCC[C@H](c2cccc(O)c2)C1 | inactive | 
CCCN1CCO[C@@H]2c3cc(O)ccc3OC[C@H]21 | inactive | 
CC[C@@H](CO)NC(=O)[C@H]1C=C2c3cccc4c3c(cn4C)C[C@H]2N(C)C1 | 126 nM (active) | 
C=CCN1CCC2(C)c3cc(O)ccc3C[C@H]1[C@H]2C | inactive | 
O=C(O)CNC(=O)[C@@H](CS)Cc1ccccc1 | inactive | 
CC(O)(CS(=O)(=O)c1ccccc1)C(=O)Nc1cccc(C(F)(F)F)c1 (stereo not given) | 2240 nM (active) | 
CC(N)Cc1ccccc1Sc1ccc(O)cc1 (stereo not given) | 15800 nM (active) | 

Compound | AC50 | activity, negative = inhibition
c1ccc2cc(CC3=NCCN3)ccc2c1 | inactive | 
COC(=O)Nc1nc2ccc(C(=O)c3cccs3)cc2[nH]1 | inactive | 
O=P(c1ccccc1)(c1ccccc1)N1CC2(CC2)CC(O)(c2ccccc2)C1 (stereo not given) | inactive | 
CNCCc1c[nH]c2ccc(O)cc12 | inactive | 
NC(N)=NS(=O)(=O)c1ccc(N)cc1 | inactive | 
C[C@]12CCC3c4ccc(OCC(=O)O)cc4CCC3C1CCC2=O (stereo not given in full) |  | 29.2% [at 11.4 µM] (inactive)
CC(C)[C@H](CO)Nc1nc(Nc2cccc(Cl)c2)c2ncn(C(C)C)c2n1 | inactive | 
NC[C@H](O)c1cc(O)c(O)cc1F | inactive | 
c1ccc2c(N3CCNCC3)cccc2c1 | inactive | 
O=C(O)Cc1cnc[nH]1 | inactive | 
O=C(O)c1ccccc1Nc1cccc(C(F)(F)F)c1 | inactive | 
CC(O)(CS(=O)(=O)c1cccc(C(F)(F)F)c1)C(=O)Nc1cccc(C(F)(F)F)c1 (stereo not given) | 2510 nM (active) | 
COc1ccc2c(c1)[C@]13CCCC[C@@H]1[C@H](C2)NCC3 | inactive | 
N[C@@H](Cn1cc(I)c(=O)[nH]c1=O)C(=O)O | inactive | 
Nc1nc(N)c(N=Nc2ccc([As](=O)(O)O)c(O)c2)c(N)n1 |  | 31% [at 11.4 µM] (inactive)
CNC(C)Cc1ccccc1Sc1ccc(O)cc1 (stereo not given) | 10000 nM (active) | 
CCOC(=O)c1c(NC(=O)C(c2ccccc2)c2ccccc2)sc2c1C1CCN2CC1 | 3550 nM (active) | 
COc1cccc(-n2c(O)c(C=NCCN3CCOCC3)c(=O)[nH]c2=O)c1 | inactive | 
CC[C@]1(c2cccc(O)c2)CCCCN(C)C1 |  | 16.1% [at 25.6 µM] (inactive)
CCC1=C(C[C@H]2NCCc3ccccc32)C[C@@H]2c3cc(OC)c(OC)cc3CCN2C1 |  | -23.2% [at 11.4 µM] (inactive)
Cc1sc2ccccc2c1CC1=NCCN1 | inactive | 
CC1=NN=C(c2ccc(N)cc2)c2cc3c(cc2C1)OCO3 | inactive and 7.94 µM (active) | 
NNC(N)=O | inactive | 
